ARNT-TACC3 inh: disruptors of human ARNT/TACC3 interaction; Q9Y6A5; 0.66% of 390,000 active; inhibition, % at 9.99 µM; AlphaScreen His-ARNT PAS-B/GST-TACC3 binding, luminescence; TACC3 fragment carries E629A point mutation;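 active = mean inhibition of replicates at least 50% and at least half of replicates each reaching 50%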
HIF act: HIF pathway transcriptional activation; U2OS HRE-luciferase reporter, luminescence; normalized: DMSO 0%, desferrioxamine 100%; activation, % at 7.5 µM (by protocol); 0.32% of 300,000 active;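 active = mean activation of at least 10% of the iron chelator positive control signal, with at least half of replicates also reaching 10%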
HSF1 inh: HSF1 inhibition; NIH3T3-HGL HSE-luciferase, MG132-induced, luminescence 8 h; hits give low values; 0.77% of 300,000 active; activity change, negative = inhibition, % at 7.5 µM (by protocol);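 active = more than half of replicate wells show activity change below -50%, luminescence cut by over half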;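 also: luciferase reports HSF-1 transcriptional activity via heat shock element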
HSP90 refold inh: HSP90 refolding inhibition in rabbit reticulocyte lysate | luciferase refolding luminescence, 3 h | inhibition, % at 5.6 µM | 0.91% of 290,000 active | AID 1789;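 active = inhibition above the screen-wide mean plus 3 SD, computed separately per campaign, cut at about 16% in these data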;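 also: inhibitors lower the luminescence because luciferase stays unfolded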
HSF-1 act: increases HSF-1 driven luciferase reporter signal; AID 504408; activation, % at 9 µM; NIH3T3-HGL HSF-1 luciferase reporter, MG132, 8 h; 100% = twice DMSO control signal; 1.7% of 300,000 active;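 active = mean replicate activation of at least 50% with a set share of replicates each reaching 50%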
Numbers stand for hits; n = inactive; u = inconclusive; x = no result shown. Only some compounds are listed: those with a hit (about 3.1% of all), similar ones and a draw of the others.

SMILES	ARNT-TACC3 inh	HIF act	HSF1 inh	HSP90 refold inh	HSF-1 act
COCC(=O)Nc1ccc2c(c1)C(=O)N(C)C[C@H](OC)[C@@H](C)CN(Cc1ccncc1)[C@@H](C)CO2	n	x	x	x	x
O=C(Nc1cccc(Cl)c1)N[C@@H]1CC[C@@H](CCNC(=O)C2CCCCC2)O[C@@H]1CO	n	x	x	x	x
C=CCSc1nnc(-c2ccc(Cl)cc2Cl)o1	x	n	n	n	57
O=C(NC(=S)Nc1ccc(S(=O)(=O)Nc2nccs2)cc1)c1ccc(Br)o1	52	n	n	n	n
CC(C)NC(=O)N(O)C1N(C(C)C)C(=O)N(Cc2ccc3c(c2)OCO3)C1(C)C (configuration not stated)	n	n	n	n	n
CCCC12CN3CC(C)(CN(C1)C3c1ccc(OC(C)C)cc1)C2=O (configuration not stated)	n	n	n	n	n
O=C1CSC(=S)N1N=Cc1ccc(Cl)s1	61	x	x	x	x
COc1ccc(NC(=O)Nc2ccc3c(c2)C(=O)N([C@@H](C)CO)C[C@H](C)[C@H](CN(C)C(=O)c2ccccc2)OCCCC[C@H](C)O3)cc1	n	x	x	x	x
CCNC(=O)C[C@H]1CC[C@H]2[C@@H](COc3ccc(NC(=O)Nc4ccc(Cl)cc4)cc3C(=O)N2C)O1	n	x	x	x	x
CCOC(=O)C1CCN(C(=O)c2cc3c(ccc4ccccc43)o2)CC1	n	n	n	n	77
C[C@@H]1CN([C@@H](C)CO)C(=O)Cc2cc(NS(=O)(=O)c3cn(C)cn3)ccc2O[C@@H]1CN(C)C	n	x	x	x	x
CCCCOc1ccc2c(c1)C(=O)c1cc(O)ccc1-2	n	n	n	n	64
O=c1ccc(-c2ccc(S(=O)(=O)NCc3cccc(Br)c3)s2)n[nH]1	n	n	n	n	n
C[C@H](CO)N1C[C@H](C)[C@@H](CN(C)C(=O)c2ccc3c(c2)OCO3)Oc2cc(-c3cncnc3)ccc2S1(=O)=O	n	x	x	x	x
O=C(N/N=C/c1ccccn1)c1ccc(NC(=O)c2cccc([N+](=O)[O-])c2)cc1	x	n	n	n	n
COc1ccc(CCNC(=O)COC(=O)CCC(=O)c2ccc(F)cc2)cc1OC	n	299	n	n	n
COc1ccc(CCn2c(=N)c(C(=O)NCc3ccco3)cc3c(=O)n4ccccc4nc32)cc1OC	27	x	x	x	x
CO[C@@H]1CN(C)C(=O)c2ccc(NC(=O)C3CC3)cc2OC[C@H](C)NC[C@@H]1C	n	x	x	x	x
CCCC(=O)Nc1cnc(NC(=O)c2cccc(F)c2)cc1C	n	n	n	16.7	n
CC(NC(=O)/C=C/c1ccco1)c1nc2ccccc2n1Cc1cccc(Cl)c1 (configuration not stated)	n	n	n	n	70
CN(C)c1cccc(/C=C(\C#N)c2ccccc2)c1	n	n	n	n	63
C[C@H]1CN([C@@H](C)CO)C(=O)c2cccc(NC(=O)c3ccncc3)c2O[C@@H]1CN(C)S(=O)(=O)c1cn(C)cn1	n	x	x	x	x
Clc1ccccc1CSc1nnc(-c2ccncc2)o1	n	n	n	n	u
CC(C)N(Cc1ccccc1)C(=O)COC(=O)/C=C/c1cnc2ccccc2n1	n	n	n	n	63
Cc1cc(C)c(C)c(OCC(=O)O/N=C(\N)c2ccccn2)c1	n	n	n	n	n
SMILES	ARNT-TACC3 inh	HIF act	HSF1 inh	HSP90 refold inh	HSF-1 act
O=C(C[C@H]1C[C@H]2c3cc(NS(=O)(=O)c4ccc(F)cc4)ccc3O[C@H]2[C@@H](CO)O1)NCc1ccc(Oc2ccccc2)cc1	n	x	x	x	x
C[C@@H]1CN([C@@H](C)CO)C(=O)c2cccc(NS(=O)(=O)c3cn(C)cn3)c2O[C@@H]1CN(C)S(=O)(=O)c1ccc(Cl)cc1	n	x	x	x	x
Cc1c(-c2ccc(Br)cc2)nc2ccccn12	n	n	n	n	51.5
Cc1c(NC(=O)C(C)N2CC(C)OC(C)C2)c(=O)n(-c2ccccc2)n1C (configuration not stated)	n	n	n	n	60.4
Oc1c(N=Nc2ccc(F)cc2)ccc2ccccc12	n	n	n	n	n
Clc1ccc(-c2cc(CSc3ccccc3)on2)cc1	n	n	n	n	66
COCc1cn(CC[C@@H]2CC[C@H](NC(=O)c3ccncc3)[C@H](CO)O2)nn1	n	x	x	x	x
Cc1ccc(NC(=O)C(=O)c2ccc(C)cc2)cc1	n	n	n	n	61
CCCC(=O)Nc1ccc2c(c1)OC[C@H](C)N(C(=O)CC1CC1)C[C@@H](C)[C@@H](OC)CN(C)C2=O	n	x	x	x	x
COc1ccc(NC(=O)N[C@H]2CC[C@@H](CCNC(=O)c3cc(Cl)cc(Cl)c3)O[C@@H]2CO)cc1	n	x	x	x	x
CNC[C@H]1OCCCC[C@@H](C)Oc2ccc(NC(=O)Nc3ccccc3)cc2C(=O)N([C@H](C)CO)C[C@H]1C	n	x	x	x	x
O=C(CCN1C(=O)/C(=C/c2cccs2)SC1=S)Nc1ccc(O)cc1	n	n	n	n	n
COC(=O)C[C@H]1C[C@H]2c3cc(N(C)C)ccc3O[C@H]2[C@H](CO)O1	n	x	x	x	x
CCOC(=O)c1sc(NC(=O)CSc2nncs2)c(C(=O)OCC)c1C	n	n	n	n	55.7
N#C/C(=C\C=C\c1ccccc1[N+](=O)[O-])C(=O)NC1CCCCC1	n	n	n	n	81.7
CO[C@@H]1CN(C)C(=O)c2cc(NC(C)=O)ccc2OC[C@H](C)N(CCC(F)(F)F)C[C@@H]1C	n	x	x	x	x
ONC=Nc1cccc2nonc12	x	11.8	n	n	n
C[C@@H]1CN([C@@H](C)CO)C(=O)c2cc(NC(=O)Nc3ccc(F)cc3)ccc2O[C@@H](C)CCCCO[C@H]1CN(C)S(=O)(=O)c1cn(C)cn1	n	x	x	x	x
Cc1cc2nc(-c3ccc(SCC(=O)Nc4ccc(S(=O)(=O)NC5CC5)cc4)nc3)[nH]c2cc1C	n	n	n	n	54
CC(C)C#Cc1ccc2c(c1)O[C@@H](CN(C)C(=O)Cc1ccccn1)[C@H](C)CN([C@@H](C)CO)S2(=O)=O	n	x	x	x	x
COC1=C(Nc2ccc(C)cc2)C(=O)c2ccccc2C1=O	51	n	n	n	n
CCC(=O)N1C[C@@H](C)[C@@H](OC)CN(C)C(=O)c2cc(NC(=O)c3ccc(F)cc3)ccc2OC[C@H]1C	n	x	x	x	x
CCOc1ccc(OCCC(=O)OCC(=O)N2CCN(S(=O)(=O)c3ccc(Cl)cc3)CC2)cc1	n	n	n	n	87
CCc1nnc(NC(=O)C2Cc3ccccc3CN2S(=O)(=O)c2cccs2)s1 (configuration not stated)	n	n	n	n	84
CCN(C(=O)c1cc2c(=O)[nH]c3ccc(C)cc3c2s1)c1cccc(C)c1	n	n	n	n	n
C/C(=N/NC(N)=S)c1cc2ccc(O)cc2oc1=O	39.4	n	n	n	n
COC(=O)Cc1ccc(NC(=S)NC(C)(C)C)cc1	n	25.2	n	n	n
